An excerpt weighted towards active compounds, which were near 9.9% of everything screened.
HPGD inh: blocks human HPGD enzyme activity. 150,000 tested, 4.3% active. Potency, µM, for the others: at the top dose activity change, negative = inhibition, most hits filed as inhibitors. purified HPGD, NADH fluorescence kinetic, PGE2 substrate. AID 894; active = well fitted inhibition curve with a large enough effect, not every such curve was filed as active; inconclusive = small, poorly fitted or top-dose-only effect, or another doubt; inactive = no such curve, though single readings can be large or run the other way
Target sequence (P15428 whole entry, looked up): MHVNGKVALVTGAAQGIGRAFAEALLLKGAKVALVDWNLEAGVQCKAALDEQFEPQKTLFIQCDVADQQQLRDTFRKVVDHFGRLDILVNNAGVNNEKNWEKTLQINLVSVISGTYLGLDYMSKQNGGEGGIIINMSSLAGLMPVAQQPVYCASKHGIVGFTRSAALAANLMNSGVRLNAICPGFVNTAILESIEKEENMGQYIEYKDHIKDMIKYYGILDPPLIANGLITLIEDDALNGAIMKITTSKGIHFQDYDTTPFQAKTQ
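20 nM HPGD preincubated 15 min at room temperature with compound in 50 mM Tris-HCl pH 8, 0.01% Tween 20. Started with 1 mM NAD+ and 30 uM prostaglandin E2; NADH fluorescence (360/450 nm) read 5 times over 30-s intervals, last minus first.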
ALDH1A1 block: ALDH1A1 (human) enzyme inhibition | Purified ALDH1A1, NADH fluorescence, propionaldehyde substrate | Potency, µM (doses to about 75.3 µM), for the others: at the highest dose activity, negative = inhibition, most hits filed as inhibitors | 220,000 tested, 7.3% active; active = well fitted inhibition curve with a large enough effect, not every such curve was filed as active; inconclusive = small, poorly fitted or top-dose-only effect, or another doubt; inactive = no such curve, though single readings can be large or run the other way;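 note: plate controls were no enzyme wells and a reference inhibitor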
KDM4E inh: inhibitors of human JMJD2E histone demethylase; B2RXH2; JMJD2E catalytic domain, FDH-coupled NADH fluorescence (FDH is formaldehyde dehydrogenase); Potency, µM (doses to about 57.1 µM), for inactives: at the top dose activity change, negative = inhibition, actives largely listed as inhibitors; 230,000 tested, 1.6% active; AID 2147; active = well fitted inhibition curve with a large enough effect, not every such curve was filed as active; inconclusive = small, poorly fitted or top-dose-only effect, or another doubt; inactive = no such curve, though single readings can be large or run the other way;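 note: 0% = wells with enzyme and -100% = buffer wells without enzyme; nearly all actives have a fitted effect of over 50% in size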
Target sequence (B2RXH2 1-337 limits assumed): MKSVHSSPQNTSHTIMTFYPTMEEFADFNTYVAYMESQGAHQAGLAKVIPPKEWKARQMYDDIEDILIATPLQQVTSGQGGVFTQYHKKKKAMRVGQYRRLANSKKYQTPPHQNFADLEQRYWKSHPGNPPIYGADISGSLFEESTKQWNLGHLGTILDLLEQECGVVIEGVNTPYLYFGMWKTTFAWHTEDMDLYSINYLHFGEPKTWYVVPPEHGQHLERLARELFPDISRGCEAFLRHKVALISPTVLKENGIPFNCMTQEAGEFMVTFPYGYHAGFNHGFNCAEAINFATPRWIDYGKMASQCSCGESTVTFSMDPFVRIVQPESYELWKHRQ
Tau fibril ThT: blocks human tau fibril formation measured by thioflavin T | Potency, µM (highest dose often 57.4 µM), inactives show at the highest dose activity, negative = inhibition, actives largely listed as inhibitors | 270,000 tested, 2.1% active | recombinant tau K18 P301L, heparin-induced fibrillization, ThT fluorescence | P10636; note: nearly all actives have a fitted effect of over 55% in size
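Fibril formation assay: tau K18 P301L at 15 uM with trace Alexa 594 label, heparin inducer 20 uM, pH 7 sodium acetate buffer, 37 C for 6 hr; endpoint ThT signal.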
Tau fluor cs: counter-screen for tau fibril formation inhibitors. tau K18 P301L Alexa594 fluorescence, heparin fibrillization. Potency, µM (titrated, usually from 57.7 µM), for the others: at the top dose activity change, negative = decrease. 280,000 tested, 0.93% active; note: nearly all actives have a fitted effect of over 55% in size
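Human K18 P301L tau (15 uM unlabeled plus 0.24 uM Alexa 594-labeled, final) in 100 mM sodium acetate pH 7 was mixed with compound and 20 uM heparin and incubated 6 hr at 37 C.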
Tau FP inhib: inhibitors of human tau fibril formation | P10636 | K18 P301L tau heparin fibrillization, Alexa594 FP, 6 h | Potency, µM (top dose mostly 57.7 µM), without a hit: top-dose activity, negative = inhibition, actives largely listed as inhibitors | 280,000 tested, 0.39% active; note: nearly all actives have a fitted effect of over 55% in size
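Heparin (20 uM) drove fibril formation of recombinant tau K18 P301L, 15 uM unlabeled with 0.24 uM Alexa 594 label, for 6 hr at 37 C in 100 mM sodium acetate pH 7. Fluorescence polarization (555/632 nm) read 1 hr after 30 uM ThT.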
* = called active by the depositor; ? = inconclusive; · = no result shown; [ ] = remark or other dose. Unless noted, calls come from the whole dose curve; as a rule, active = well fitted curve in the direction sought with a large enough effect; inconclusive = small, poorly fitted or top-dose-only effect, or another doubt; inactive = no such curve, though single readings can be large; an effect the other way counts as inactive or inconclusive. Unless noted, % is set by controls: 0 for no effect and ±100 for the full control effect; potency is the fitted concentration of half-maximal effect.

SMILES	HPGD inh	ALDH1A1 block	KDM4E inh	Tau fibril ThT	Tau fluor cs	Tau FP inhib
COc1ccc(CNC(=S)NC(C)CCc2ccccc2)cc1 (centres undefined)	·	6.3µM*	-2%	-2%	-28%	-9%
Cc1c(C(=O)Nc2ccc(F)c(C(F)(F)F)c2)sc2nc(-c3ccccc3)cn12	·	·	·	-10%	-27%	?
CN(C)/N=C/C=C1\CCC/C(=C/c2cccs2)C1=O	·	25µM*	8%	0.63µM*	-10%	0%
Cc1cc(O)c(C=O)c2c1C(=O)Oc1c(CO)c(O)c3c(c1O2)C(O)OC3=O (centres undefined)	·	?	20µM*	?	?	16µM*
Cc1cc(C)nc(NS(=O)(=O)c2ccc(NC(=O)c3nc(SC(C)C)ncc3Cl)cc2)n1	·	·	·	-16%	-16%	-10%
C=CCn1c(SCC(=O)N2CCc3ccccc3C2)nc2sc(CC)cc2c1=O	-11%	?	?	-15%	-5%	2%
Cc1ccc(S(=O)(=O)N2CCCC2C(=O)OCc2ccco2)cc1 (centres undefined)	-14%	2.8µM*	?	28µM*	-14%	?
COC(=O)C1=C(C)N(Cc2ccc(OC)cc2)C(=O)C1	-20%	3%	?	-22%	-16%	-4%
Cc1noc(/C=C/c2ccco2)c1S(=O)(=O)N1CCC(C(=O)N2CCc3ccccc3C2)CC1	20µM*	?	-21%	?	-12%	-2%
COc1ccc(NC(=O)c2ccc(-c3ccc([N+](=O)[O-])cc3)o2)cc1OC	-27%	-10%	6%	5µM*	11µM*[quencher]	6%
COc1ccccc1/C=C/C=N\N1CCN(Cc2ccccc2Cl)CC1	-9%	20µM*	0%	?	?	6%
COc1cc(C(=S)N2CCOCC2)cc(OC)c1OC(=O)Cc1ccc(F)cc1	16µM*	28µM*	5%	-12%	-11%	-12%
O=C(/C(=N\Nc1ccc(Br)cc1)Sc1nnnn1-c1ccccc1)c1ccccc1	-9%	1.6µM*	-28%	-19%	?	2%
CCS(=O)(=O)c1ccc(Sc2nncn2C)c([N+](=O)[O-])c1	·	22µM*	-6%	-13%	-9%	-7%
Cc1cc(C)c2c(N)c(C(=O)N3CCc4ccccc4C3)sc2n1	·	?	-7%	?	-11%	0%
COC(CNC(=O)c1ccc(N2CCC3(CC2)OCCO3)c([N+](=O)[O-])c1)OC	-16%	28µM*	-2%	-18%	-8%	0%
CCOC(=O)c1c(NC(=O)Cn2cnc([N+](=O)[O-])n2)sc2c1CCCC2	-17%	?	8%	-4%	-29%	2%
CCN(CC)C(=O)c1sc2c(c1C)c(=O)n(-c1ccc(OC)cc1OC)c(=O)n2CC(=O)Nc1ccccc1	·	·	·	-12%	-18%	-2%
O=C(C1=C[C@@H]2[C@H]3C(=O)N(c4ccc(Cl)cc4)C(=O)[C@H]3[C@@H](C(=O)c3ccc(Cl)cc3)N2C=C1)c1ccccc1	32µM*	14µM*	6%	14µM*	?	-19%
COc1cccc(S(=O)(=O)Nc2ccc(C(=O)N3CCN(C(=O)c4ccco4)CC3)cc2)c1	-10%	18µM*	-2%	-10%	-12%	10%
Cc1c(C(=O)OCC[N+]2(C)CCCCC2)oc2ccccc12	·	0%	25µM*	-6%	-9%	3%
CC1=C(C(=O)Nc2ccccn2)C(c2ccc(Cl)cc2)NC(=S)N1 (centres undefined)	·	3.5µM*	?	-10%	-9%	-2%
Cc1cccc(NC(=O)CSc2nc3ccc(NC(=O)c4cccs4)cc3s2)c1	·	·	·	5%	?	?
COc1ccc(-c2nnc(SCc3cccc(C)c3)n2N)cc1	-16%	1%	-1%	-16%	2%	1%
COc1ccc(OC)c(CCNC(=O)CCCn2c(=O)c3cccn3c3ccccc32)c1	·	·	·	2%	-14%	-14%
SMILES	HPGD inh	ALDH1A1 block	KDM4E inh	Tau fibril ThT	Tau fluor cs	Tau FP inhib
CNc1ncnc(Sc2ccc(Cl)cc2)c1[N+](=O)[O-]	·	5%	7%	-13%	-18%	-4%
O=C(N/N=C/c1cccc(O)c1)c1ccccc1O	·	·	-5%	-11%	-5%	3%
Cc1c(Cl)cccc1NC(=O)Cn1cccc1	18µM*	8%	0%	-8%	-10%	3%
O=c1cc(-c2ccccc2)n2c(SCc3ccc(F)cc3)nnc2[nH]1	·	·	·	?	-21%	-5%
COc1cc(C2CC(=O)N(Cc3ccc(F)cc3)c3ccccc3S2)cc(OC)c1OC (centres undefined)	·	·	·	?	-26%	4%
Cc1cc(S(=O)(=O)N2CCCC2)ccc1OCC(=O)N1CCC(C(N)=O)CC1	·	?	13%	-9%	-9%	0%
CCN(CC)c1ccc(/C=C(\C#N)C(N)=S)cc1	·	·	-10%	4.5µM*	?	-2%
COC(=O)Cc1ccc(NC(=S)NCCO)cc1	·	·	1%	6%	3%	-5%
Clc1ccccc1-c1cncnc1NCc1cccs1	·	23%	·	·	·	·
O=C1NN(c2ccc(F)cc2)C(=O)/C1=C/c1cccs1	·	25µM*	-1%	?	-23%	-6%
COc1ccc(N=NC2=C(O)CC(C)(C)CC2=O)cc1	32µM*	0.89µM*	1%	0%	-2%	6%
CCOc1cc(C)c(S(=O)(=O)Nc2ccc3cn[nH]c3c2)cc1C	-19%	?	3%	11%	?	?
O=C(COC(=O)c1ccncc1)c1ccc(Br)cc1	·	5%	?	-16%	-15%	-8%
Cc1ccoc1C(=O)NCCNc1ccc(Cl)cc1[N+](=O)[O-]	-14%	1%	2%	11µM*	-24%	4%
CCN(CC)c1ncnc2c1cnn2-c1cc(Cl)ccc1C	·	·	·	-6%	-9%	-2%
CCn1ccnc1CN(C)Cc1cn(-c2cc(C)ccc2C)nc1-c1ccccc1	·	28µM*	?	-10%	3%	-4%
O=C(NCCc1ccc([N+](=O)[O-])cc1)c1ccccc1	·	·	3%	-16%	-11%	-2%
COCCCNC(=O)/C(C#N)=C/c1cccc(NC(=O)c2ccccc2Cl)c1	-27%	14µM*	-14%	?	-11%	13%
CN(C)CC(C)(C)CNC(=S)Nc1ccc(S(=O)(=O)N2CCOCC2)cc1	5%	14%	13%	0%	2%	-3%
